In the supplement of paper PMC11732987, “Enantioselective OTUD7B fragment discovery through chemoproteomics screening and high-throughput optimisation” (Communications Chemistry, 2025):

Experiments:
Assay in all cases: log2 ratio of Biotin-Ahx-Ub-VS probe labelling (fragment/DMSO); higher = less target engagement (more negative = stronger competition), active = hit call of the paper (q ≤ 0.05, log2 ratio ≤ -1)
Details in all cases: compound concentration: 200 uM; treatment time: 3 h
USP9X = USP9X (UniProt Q93008)
Method in brief: (§1)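 Using Biotin-Ahx-Ub-VS at 0.5 µM final for 1 h, DUBs were labelled in HEK293T lysate (495 µg per sample) that had first been treated in triplicate with fragment at 200 µM or vehicle for 3 h. NeutrAvidin enrichment, LysC and trypsin digestion and diaPASEF LC-MS/MS followed. Spectronaut label-free quantities were global-median-normalised. Values are average log2 fragment/vehicle ratios by unpaired t-test, using proteins with ≥2 unique peptides.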

UniProt O00487 = target: UniProt O00487
Method in brief: as §1

UniProt O00507 = target: UniProt O00507
Method in brief: as §1

UniProt P51784 = target: UniProt P51784
Method in brief: as §1

UniProt Q5T2D3 = target: T1, UniProt Q5T2D3
T1 sequence (whole entry): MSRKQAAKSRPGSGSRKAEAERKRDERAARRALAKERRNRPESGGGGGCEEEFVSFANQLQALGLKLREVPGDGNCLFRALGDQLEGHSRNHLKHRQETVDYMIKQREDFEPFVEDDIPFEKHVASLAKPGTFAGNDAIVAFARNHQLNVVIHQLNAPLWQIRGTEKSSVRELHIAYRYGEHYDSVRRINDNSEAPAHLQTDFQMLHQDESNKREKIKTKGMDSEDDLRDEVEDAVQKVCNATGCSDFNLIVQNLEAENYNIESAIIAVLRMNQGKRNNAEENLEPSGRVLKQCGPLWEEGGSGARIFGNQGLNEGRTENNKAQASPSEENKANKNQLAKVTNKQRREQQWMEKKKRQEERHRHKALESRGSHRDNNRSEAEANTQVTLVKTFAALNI
Method in brief: as §1

UniProt Q8TE49 = target: T2, UniProt Q8TE49
T2 sequence (whole entry): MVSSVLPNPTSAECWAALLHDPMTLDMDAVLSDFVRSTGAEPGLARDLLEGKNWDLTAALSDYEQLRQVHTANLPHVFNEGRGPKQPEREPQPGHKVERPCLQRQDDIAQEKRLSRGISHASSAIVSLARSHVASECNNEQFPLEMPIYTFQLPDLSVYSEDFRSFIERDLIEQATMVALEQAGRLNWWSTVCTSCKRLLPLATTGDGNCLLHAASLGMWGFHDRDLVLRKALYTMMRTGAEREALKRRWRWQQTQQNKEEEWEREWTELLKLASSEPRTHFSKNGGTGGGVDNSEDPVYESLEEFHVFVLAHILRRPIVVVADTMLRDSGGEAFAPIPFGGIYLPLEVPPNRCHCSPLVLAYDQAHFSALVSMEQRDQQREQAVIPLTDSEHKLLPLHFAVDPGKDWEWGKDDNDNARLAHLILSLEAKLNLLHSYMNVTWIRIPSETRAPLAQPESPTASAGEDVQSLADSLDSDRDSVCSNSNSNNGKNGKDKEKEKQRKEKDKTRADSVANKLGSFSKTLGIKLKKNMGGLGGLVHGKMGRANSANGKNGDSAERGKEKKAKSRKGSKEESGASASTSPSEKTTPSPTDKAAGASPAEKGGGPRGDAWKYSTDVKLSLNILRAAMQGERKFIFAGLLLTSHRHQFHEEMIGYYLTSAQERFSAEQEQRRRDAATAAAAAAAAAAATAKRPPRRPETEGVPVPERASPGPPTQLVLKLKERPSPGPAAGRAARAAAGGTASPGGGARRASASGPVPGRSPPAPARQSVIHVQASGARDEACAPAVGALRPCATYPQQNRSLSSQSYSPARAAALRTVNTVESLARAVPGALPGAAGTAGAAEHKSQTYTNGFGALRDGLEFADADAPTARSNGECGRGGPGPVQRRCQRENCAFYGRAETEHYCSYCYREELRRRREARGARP
Method in brief: as §1

UniProt Q9P2H5 = target: T3, UniProt Q9P2H5
T3 sequence (whole entry): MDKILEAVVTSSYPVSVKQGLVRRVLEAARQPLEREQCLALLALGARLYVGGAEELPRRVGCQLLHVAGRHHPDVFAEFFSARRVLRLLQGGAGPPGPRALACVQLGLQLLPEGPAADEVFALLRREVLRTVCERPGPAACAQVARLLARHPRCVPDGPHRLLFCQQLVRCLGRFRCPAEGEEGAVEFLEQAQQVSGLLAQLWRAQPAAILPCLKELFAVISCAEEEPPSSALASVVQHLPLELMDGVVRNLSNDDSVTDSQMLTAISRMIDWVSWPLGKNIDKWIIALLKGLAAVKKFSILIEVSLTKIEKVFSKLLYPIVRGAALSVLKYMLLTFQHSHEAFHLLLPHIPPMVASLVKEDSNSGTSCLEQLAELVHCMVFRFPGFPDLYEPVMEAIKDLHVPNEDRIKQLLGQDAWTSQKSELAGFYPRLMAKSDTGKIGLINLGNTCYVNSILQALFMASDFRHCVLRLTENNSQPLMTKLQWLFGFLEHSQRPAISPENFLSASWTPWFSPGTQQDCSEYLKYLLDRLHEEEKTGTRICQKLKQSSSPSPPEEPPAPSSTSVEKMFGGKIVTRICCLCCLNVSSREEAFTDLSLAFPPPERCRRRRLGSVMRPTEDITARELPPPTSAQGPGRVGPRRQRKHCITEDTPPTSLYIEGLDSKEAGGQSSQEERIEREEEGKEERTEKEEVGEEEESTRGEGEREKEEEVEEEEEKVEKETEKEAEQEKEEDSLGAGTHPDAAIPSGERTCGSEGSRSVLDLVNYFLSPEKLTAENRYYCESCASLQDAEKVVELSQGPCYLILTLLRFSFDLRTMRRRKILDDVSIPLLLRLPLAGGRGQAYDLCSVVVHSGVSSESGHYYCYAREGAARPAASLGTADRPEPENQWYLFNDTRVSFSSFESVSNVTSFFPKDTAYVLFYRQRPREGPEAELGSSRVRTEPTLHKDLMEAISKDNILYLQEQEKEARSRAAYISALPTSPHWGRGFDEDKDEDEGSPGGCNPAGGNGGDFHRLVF
Method in brief: as §1

UniProt Q9UGI0 = target: T4, UniProt Q9UGI0
T4 sequence (whole entry): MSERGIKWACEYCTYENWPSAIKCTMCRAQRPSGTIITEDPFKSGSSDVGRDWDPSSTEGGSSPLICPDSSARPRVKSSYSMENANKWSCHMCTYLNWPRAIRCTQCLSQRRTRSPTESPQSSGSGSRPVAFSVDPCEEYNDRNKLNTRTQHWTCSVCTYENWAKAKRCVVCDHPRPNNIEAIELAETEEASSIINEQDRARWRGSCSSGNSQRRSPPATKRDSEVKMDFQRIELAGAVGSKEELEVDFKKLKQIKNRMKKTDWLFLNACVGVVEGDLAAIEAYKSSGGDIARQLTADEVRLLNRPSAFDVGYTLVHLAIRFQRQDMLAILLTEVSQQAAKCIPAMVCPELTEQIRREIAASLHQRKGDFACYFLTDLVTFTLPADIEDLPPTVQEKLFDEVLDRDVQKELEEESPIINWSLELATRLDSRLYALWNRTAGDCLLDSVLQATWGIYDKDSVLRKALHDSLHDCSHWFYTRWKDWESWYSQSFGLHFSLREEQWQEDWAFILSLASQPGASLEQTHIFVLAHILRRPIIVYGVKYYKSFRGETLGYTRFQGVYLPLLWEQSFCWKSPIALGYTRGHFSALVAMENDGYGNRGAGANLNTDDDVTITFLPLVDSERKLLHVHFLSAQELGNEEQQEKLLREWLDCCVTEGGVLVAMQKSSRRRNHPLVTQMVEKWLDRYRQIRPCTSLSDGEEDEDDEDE
Method in brief: as §1

YOD1 = target: T5, YOD1 (UniProt Q5VVQ6)
T5 sequence (whole entry): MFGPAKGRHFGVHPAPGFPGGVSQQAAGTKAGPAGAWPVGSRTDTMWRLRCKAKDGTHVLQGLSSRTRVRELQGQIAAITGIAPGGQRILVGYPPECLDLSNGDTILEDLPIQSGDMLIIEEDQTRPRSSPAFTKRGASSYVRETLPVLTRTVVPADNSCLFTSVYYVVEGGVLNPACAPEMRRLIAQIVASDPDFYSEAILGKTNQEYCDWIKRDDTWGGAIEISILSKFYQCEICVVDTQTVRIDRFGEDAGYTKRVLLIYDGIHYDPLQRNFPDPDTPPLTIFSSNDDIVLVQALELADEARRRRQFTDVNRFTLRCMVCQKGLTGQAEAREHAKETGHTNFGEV
Method in brief: as §1

Measured: log2 ratio of Biotin-Ahx-Ub-VS probe labelling

UniProt O00487, sequence (O00487 whole entry): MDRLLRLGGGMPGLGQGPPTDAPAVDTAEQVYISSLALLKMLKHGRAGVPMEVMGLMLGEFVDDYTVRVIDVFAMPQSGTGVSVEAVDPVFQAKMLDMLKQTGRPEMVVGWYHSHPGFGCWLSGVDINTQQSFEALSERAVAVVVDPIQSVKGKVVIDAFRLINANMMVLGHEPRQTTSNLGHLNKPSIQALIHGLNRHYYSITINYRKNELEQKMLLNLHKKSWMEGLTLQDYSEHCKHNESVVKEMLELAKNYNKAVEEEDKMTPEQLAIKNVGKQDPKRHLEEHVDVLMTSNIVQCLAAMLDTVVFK
USP9X, sequence (Q93008 whole entry, the tested form may be a part): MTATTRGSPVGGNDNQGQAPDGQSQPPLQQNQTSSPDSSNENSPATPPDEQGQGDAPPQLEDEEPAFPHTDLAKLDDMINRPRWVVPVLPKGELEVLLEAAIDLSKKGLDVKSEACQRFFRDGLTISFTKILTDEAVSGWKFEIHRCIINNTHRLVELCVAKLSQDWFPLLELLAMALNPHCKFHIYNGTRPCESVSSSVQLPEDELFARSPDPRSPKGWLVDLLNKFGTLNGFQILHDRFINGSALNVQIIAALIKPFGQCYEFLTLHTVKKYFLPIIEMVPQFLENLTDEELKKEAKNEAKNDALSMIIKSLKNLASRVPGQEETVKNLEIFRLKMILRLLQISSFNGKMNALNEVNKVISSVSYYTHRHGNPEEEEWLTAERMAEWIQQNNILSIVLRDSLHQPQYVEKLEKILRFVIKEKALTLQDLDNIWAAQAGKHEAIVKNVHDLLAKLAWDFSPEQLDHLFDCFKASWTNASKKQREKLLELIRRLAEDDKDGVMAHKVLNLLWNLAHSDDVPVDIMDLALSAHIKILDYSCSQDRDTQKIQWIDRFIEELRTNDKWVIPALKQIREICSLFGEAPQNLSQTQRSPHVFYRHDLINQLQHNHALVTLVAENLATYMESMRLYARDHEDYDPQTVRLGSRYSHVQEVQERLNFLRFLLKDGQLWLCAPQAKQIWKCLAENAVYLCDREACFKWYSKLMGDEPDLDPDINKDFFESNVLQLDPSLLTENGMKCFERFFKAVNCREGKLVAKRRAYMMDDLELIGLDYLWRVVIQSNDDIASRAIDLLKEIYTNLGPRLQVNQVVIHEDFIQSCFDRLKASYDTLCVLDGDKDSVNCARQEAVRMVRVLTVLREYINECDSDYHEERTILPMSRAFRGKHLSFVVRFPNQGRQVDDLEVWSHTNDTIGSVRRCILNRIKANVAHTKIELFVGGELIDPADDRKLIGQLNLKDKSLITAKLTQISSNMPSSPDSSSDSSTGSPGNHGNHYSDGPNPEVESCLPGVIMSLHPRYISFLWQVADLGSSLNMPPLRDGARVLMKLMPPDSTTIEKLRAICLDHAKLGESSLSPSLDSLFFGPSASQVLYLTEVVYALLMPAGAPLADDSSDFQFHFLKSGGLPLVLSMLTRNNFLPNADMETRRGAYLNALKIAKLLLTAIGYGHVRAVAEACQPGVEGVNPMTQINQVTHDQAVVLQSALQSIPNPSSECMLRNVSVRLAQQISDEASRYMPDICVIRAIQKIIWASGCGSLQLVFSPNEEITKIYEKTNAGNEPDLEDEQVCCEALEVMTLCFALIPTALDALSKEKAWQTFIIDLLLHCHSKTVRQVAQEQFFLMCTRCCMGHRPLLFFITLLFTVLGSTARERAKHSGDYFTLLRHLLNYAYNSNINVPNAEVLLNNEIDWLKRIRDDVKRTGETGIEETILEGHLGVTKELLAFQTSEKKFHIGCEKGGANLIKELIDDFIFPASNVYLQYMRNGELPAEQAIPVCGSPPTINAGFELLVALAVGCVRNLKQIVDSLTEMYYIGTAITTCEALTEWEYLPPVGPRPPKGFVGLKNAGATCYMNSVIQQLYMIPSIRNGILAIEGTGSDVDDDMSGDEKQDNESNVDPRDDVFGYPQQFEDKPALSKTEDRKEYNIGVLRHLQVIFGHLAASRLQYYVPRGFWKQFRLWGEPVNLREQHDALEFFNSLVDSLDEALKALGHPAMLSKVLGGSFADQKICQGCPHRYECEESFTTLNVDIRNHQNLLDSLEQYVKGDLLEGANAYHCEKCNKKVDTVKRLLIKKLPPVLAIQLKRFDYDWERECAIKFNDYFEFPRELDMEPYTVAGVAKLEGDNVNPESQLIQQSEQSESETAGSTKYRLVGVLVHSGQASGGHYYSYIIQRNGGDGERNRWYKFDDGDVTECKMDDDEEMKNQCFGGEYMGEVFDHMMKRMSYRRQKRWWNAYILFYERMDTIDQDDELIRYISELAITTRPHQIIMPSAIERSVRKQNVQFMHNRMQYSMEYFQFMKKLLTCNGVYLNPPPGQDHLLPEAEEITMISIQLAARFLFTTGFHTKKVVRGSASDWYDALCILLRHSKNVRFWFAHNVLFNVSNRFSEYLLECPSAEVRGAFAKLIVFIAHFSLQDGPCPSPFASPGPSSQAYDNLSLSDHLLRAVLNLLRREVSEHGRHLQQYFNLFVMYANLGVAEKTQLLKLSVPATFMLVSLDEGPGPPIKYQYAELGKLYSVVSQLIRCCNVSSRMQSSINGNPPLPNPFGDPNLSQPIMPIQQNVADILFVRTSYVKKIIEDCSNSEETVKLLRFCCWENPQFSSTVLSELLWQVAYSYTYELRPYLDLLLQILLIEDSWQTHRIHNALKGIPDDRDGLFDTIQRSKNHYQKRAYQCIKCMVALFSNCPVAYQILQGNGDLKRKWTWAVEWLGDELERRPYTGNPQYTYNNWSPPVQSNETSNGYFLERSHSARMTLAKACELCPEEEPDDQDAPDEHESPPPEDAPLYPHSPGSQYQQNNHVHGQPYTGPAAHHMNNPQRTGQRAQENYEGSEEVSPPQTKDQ
UniProt P51784, sequence (P51784 whole entry): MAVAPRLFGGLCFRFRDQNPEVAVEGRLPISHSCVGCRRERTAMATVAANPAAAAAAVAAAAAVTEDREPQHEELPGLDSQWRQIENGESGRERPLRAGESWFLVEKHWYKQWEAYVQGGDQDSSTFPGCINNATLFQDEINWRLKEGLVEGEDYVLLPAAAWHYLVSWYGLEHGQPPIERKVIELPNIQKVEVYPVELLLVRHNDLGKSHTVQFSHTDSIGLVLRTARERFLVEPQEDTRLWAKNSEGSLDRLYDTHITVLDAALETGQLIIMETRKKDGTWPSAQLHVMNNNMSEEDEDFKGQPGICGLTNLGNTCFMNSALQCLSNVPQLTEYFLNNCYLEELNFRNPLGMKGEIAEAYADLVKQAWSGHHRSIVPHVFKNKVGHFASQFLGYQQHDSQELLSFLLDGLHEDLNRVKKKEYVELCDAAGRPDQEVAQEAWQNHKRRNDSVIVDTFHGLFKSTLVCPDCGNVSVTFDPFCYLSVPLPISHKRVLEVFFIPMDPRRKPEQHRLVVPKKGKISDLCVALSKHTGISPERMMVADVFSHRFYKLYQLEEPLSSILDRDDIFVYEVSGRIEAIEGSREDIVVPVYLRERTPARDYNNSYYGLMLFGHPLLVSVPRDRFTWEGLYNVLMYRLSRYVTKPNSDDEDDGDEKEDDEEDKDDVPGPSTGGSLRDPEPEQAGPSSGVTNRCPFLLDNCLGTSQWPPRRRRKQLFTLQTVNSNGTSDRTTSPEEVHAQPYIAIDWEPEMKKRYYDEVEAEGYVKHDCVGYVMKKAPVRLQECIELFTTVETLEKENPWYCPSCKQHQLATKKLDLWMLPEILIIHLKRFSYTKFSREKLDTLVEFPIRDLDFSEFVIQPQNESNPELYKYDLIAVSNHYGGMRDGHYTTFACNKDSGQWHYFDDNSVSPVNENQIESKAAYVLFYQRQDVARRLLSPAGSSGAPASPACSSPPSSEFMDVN

CC(NC(=O)CCl)c1cccc2ccccc12 (centres undefined)
inactive: USP9X -0.285 | UniProt O00487 -0.0949 | UniProt O00507 0.0439 | UniProt P51784 -0.0702 | UniProt Q5T2D3 -0.196 | UniProt Q9P2H5 -0.463 | UniProt Q9UGI0 -0.905 | YOD1 0.0311
active: UniProt Q8TE49 -1.06
